Inconclusive results are not listed. The source made the active and inactive calls. The call rests on the fitted dose curve; in most records, active means well fitted inhibition curve with a large enough effect; inconclusive means small, poorly fitted or top-dose-only effect, or effect the other way; inactive means flat fitted curve, though single readings scatter.
On the % scale 0 is the no-effect control and ±100 the full control effect.

Sequence of ATP-dependent 6-phosphofructokinase (Trypanosoma brucei brucei) (O15648 whole entry, looked up): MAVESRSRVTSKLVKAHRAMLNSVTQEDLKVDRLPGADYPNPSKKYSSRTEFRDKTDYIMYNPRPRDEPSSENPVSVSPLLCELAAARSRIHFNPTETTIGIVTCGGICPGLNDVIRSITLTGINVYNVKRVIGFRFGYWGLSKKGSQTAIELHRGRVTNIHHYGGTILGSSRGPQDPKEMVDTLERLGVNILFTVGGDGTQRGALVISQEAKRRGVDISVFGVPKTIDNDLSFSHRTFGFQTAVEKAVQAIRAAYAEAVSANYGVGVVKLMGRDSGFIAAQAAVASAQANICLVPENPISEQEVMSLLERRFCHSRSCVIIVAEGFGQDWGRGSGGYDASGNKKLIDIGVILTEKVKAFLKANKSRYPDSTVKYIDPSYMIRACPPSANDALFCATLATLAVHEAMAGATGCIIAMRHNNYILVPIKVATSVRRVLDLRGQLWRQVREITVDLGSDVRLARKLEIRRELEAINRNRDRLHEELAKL

This test has as its target ATP-dependent 6-phosphofructokinase (Trypanosoma brucei brucei) (UniProt O15648). Nature of the test: qHTS Assay to Find Inhibitors of T. brucei phosphofructokinase: hit validation (AID 492961).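 Further: luminescence reports ADP formed as PFK phosphorylates fructose-6-phosphate with ATP.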 As to conditions: T. brucei PFK, ADP-Glo luminescence; series mostly up to 51.4 µM; activity change, negative = inhibition: at the top concentration. Put shortly: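 Inhibition of parasite PFK is measured as reduced ADP formation, quantified via luciferase after ATP depletion. Assay used 0.1 mM ATP, 0.5 mM F6P, 1.25 nM enzyme, 45 min incubation.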
(In general: In qHTS, concentration-response curves come from the screen itself.)
On to `NNc1ccccc1`, for which the “activity change, negative = inhibition” value is 0.426% (inactive).
On to `O=C1Nc2ccc(Cl)cc2C(c2ccccc2Cl)=NC1O` (stereo not drawn), for which the “activity change, negative = inhibition” value is 1.3% (inactive).
As for `NC(=O)CS(=O)C(c1ccccc1)c1ccccc1` (stereo not drawn), the “activity change, negative = inhibition” value was -4.38% (inactive).
For the compound `CNC(C)(C)Cc1ccccc1`, the “activity change, negative = inhibition” value was -8.27% [at 24.3 µM] (inactive).
On to `COP(=S)(OC)Oc1ccc(S(=O)(=O)N(C)C)cc1`, for which the “activity change, negative = inhibition” value was 2.04% (inactive).
The same measure, in the same setting: for `Cc1nnc2n1-c1ccc(Cl)cc1C(c1ccccc1)=NC2` the value was -8.83% (inactive).
Still for that read-out and setting: next, `NC(=O)CC[C@@H]1NC(=O)[C@H](Cc2ccccc2)NC(=O)[C@H](Cc2ccc(O)cc2)NC(=O)[C@@H](N)CSSC[C@@H](C(=O)N2CCC[C@H]2C(=O)N[C@@H](CCCN=C(N)N)C(=O)NCC(N)=O)NC(=O)[C@H](CC(N)=O)NC1=O`: -5.12% (inactive).
For `CN1C(=O)NC(=O)C(C)(C2=CCCCC2)C1=O` (stereo not drawn), the outcome was inactive.
As for `O=C1CN=C(c2ccccc2)c2cc([N+](=O)[O-])ccc2N1`, the “activity change, negative = inhibition” value was -9.43% (inactive).
On to `Clc1ccc2c(c1)C(c1ccccc1)=NCc1nncn1-2`, for which the “activity change, negative = inhibition” value is 3.26% (inactive).
Consider `CCC(C)(C)c1ccc(O)cc1`, for which the “activity change, negative = inhibition” value is -4.17% (inactive).
For the compound `O=c1oc2ccccc2c(O)c1Cc1c(O)c2ccccc2oc1=O`, the “activity change, negative = inhibition” value is 0.958% [at 24.3 µM] (inactive).
Still for that read-out and setting: for `Nc1ccccc1C(=O)O` the value was 9.46% (inactive).
On the same count and under the same terms, next, `CCCC(C)(COC(N)=O)COC(N)=O`: 11.2% (inactive); `CCOP(=S)(OCC)Oc1ccc2c(C)c(Cl)c(=O)oc2c1`: 5.95% (inactive).
`COc1c2c(cc3c1OCO3)CCN(C)C2`: the “activity change, negative = inhibition” value is 11.3% [at 24.3 µM] (inactive).
In the case of `Oc1ccc(Cl)cc1`, the “activity change, negative = inhibition” value is 0% (inactive).
On the same count and under the same terms, for `O=C(Nc1ccc(Br)cc1)c1cc(Br)cc(Br)c1O` the value was -4.18% (inactive).
